Bioassay records deposited in PubChem BioAssay by National Center for Advancing Translational Sciences (NCATS).
Rows were chosen to be rich in hits. Some 9.4% of all compounds tested hit in one or more screens of this group.
FLuc modulator: firefly luciferase modulation, counter-screen for miR-21 project; 360,000 tested, 6.9% active; AID 588342; Potency, µM (titrated, usually from 57.5 µM), usual class: inhibitors; P08659; purified FLuc, Km substrates, luminescence inhibition; also: nearly all actives have a fitted effect of over 55% in size
Target sequence (P08659 whole entry, looked up): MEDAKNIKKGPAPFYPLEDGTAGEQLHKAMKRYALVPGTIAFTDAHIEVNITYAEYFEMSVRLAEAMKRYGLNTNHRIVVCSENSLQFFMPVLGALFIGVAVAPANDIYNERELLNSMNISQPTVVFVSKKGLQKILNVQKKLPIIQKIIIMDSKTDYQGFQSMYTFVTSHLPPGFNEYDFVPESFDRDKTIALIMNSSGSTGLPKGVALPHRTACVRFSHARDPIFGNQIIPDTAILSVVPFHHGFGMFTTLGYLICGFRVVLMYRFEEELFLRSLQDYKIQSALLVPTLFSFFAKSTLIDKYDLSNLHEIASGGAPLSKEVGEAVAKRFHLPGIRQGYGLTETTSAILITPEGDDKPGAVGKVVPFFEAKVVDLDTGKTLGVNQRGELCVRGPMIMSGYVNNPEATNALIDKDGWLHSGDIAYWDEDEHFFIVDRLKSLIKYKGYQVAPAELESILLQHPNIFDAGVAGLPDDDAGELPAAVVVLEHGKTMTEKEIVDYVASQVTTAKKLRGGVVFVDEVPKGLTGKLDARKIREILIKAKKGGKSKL
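Purified P. pyralis luciferase, 10 nM final, with Km-level 10 uM D-luciferin and 10 uM ATP in 50 mM Tris acetate pH 7.5, 10 mM Mg acetate, 0.01% Tween-20, 0.05% BSA; 6-point qHTS titration about 60 µM downward; luminescence read.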
ELG1 repair inh: blocks ELG1-dependent DNA repair in HEK293T cells. HEK293T ELG1-luciferase reporter, luminescence, 16 h; DNA damage induced by 5-fluorouridine. Potency, µM (highest dose often 46.1 µM), usual class: inhibitors. 330,000 tested, 2.3% active. AID 504467; also: nearly all actives have a fitted effect of over 55% in size
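Quantitative HTS, concentration-response format. 2,000 cells/well co-treated with 5-fluorouridine and compound, 16 hr in 5% CO2 at 37 °C; ONE-Glo luminescence read after 30 min.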
SMN2 splice enh: increases expression of the SMN2 splice variant; HEK293 SMN2-luciferase splicing reporter, luminescence, 30-36 h; Potency, µM (top dose mostly 46.1 µM), most hits filed as activators; 210,000 tested, 2.8% active; AID 1458; also: nearly all actives have a fitted effect of over 55% in size
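qHTS luciferase splicing reporter: luminescence rises when SMN2 exon 7 is included in transfected HEK293 cells. Compound exposure lasted 30-36 h at 37C, with 4.5 mM final sodium butyrate as control, followed by a ONE-Glo read.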
Rab9 promoter act: activators of Rab9 promoter | Potency, µM (highest dose often 9.22 µM), actives largely listed as activators | Huh7 Rab9 promoter-luciferase reporter, luminescence, 24 h | 320,000 tested, 2.8% active; also: nearly all actives have a fitted effect of over 60% in size
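Huh7 cells stably carrying Rab9 promoter–luciferase reporter, plated 1500 cells/well, compound added after 2 h and incubated 24 h at 37 °C; luciferase luminescence then read after 10 min with detection reagent.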
ELG1 genotox: genotoxicity induction in ELG1-luciferase HEK293T cells; HEK293T ELG1-luciferase reporter, luminescence, 16 h; Potency, µM (titrated, usually from 46 µM), most hits filed as activators; 330,000 tested, 1.3% active; AID 504466; also: nearly all actives have a fitted effect of over 60% in size
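HEK293T cells expressing luciferase-tagged ELG1 were exposed to compound or DMSO vehicle for 16 hr at 37 °C and 5% CO2. Luciferase activity was then measured with ONE-Glo after 30 min at room temperature.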
NPC1 prom act: NPC1 promoter activation. 320,000 tested, 2.4% active. Huh7 NPC1 promoter luciferase reporter, 24 h. Potency, µM (series often up to 9.22 µM), most hits filed as activators; also: nearly all actives have a fitted effect of over 60% in size
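Huh7 cells stably carrying NPC1 promoter–luciferase, plated in Opti-MEM with 10% FBS for 2 h, were exposed to compound in DMSO for 24 h at 37 °C; luciferase reagent was added for 10 min and luminescence read.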
Numbers stand for hits; . = inactive; ? = inconclusive; / = no result given; [ ] = another dose, or the depositor's remark. Calls follow the shape of the dose curve; as a rule, active = well fitted curve in the direction sought with a large enough effect; inconclusive = small, poorly fitted or top-dose-only effect, or another doubt; inactive = no such curve, though single readings can be large; an effect the other way counts as inactive or inconclusive.

SMILES | FLuc modulator | ELG1 repair inh | SMN2 splice enh | Rab9 promoter act | ELG1 genotox | NPC1 prom act
CC1=NN(c2ccccc2)C(=O)C1C(=O)C(=O)Nc1ccc(F)cc1 (centres undefined) | 9.5µM | ? | / | 3.2µM | ? | ?
Cc1nc(NC(=O)/C=C/c2ccc(F)cc2)sc1C(=O)N(C)C | 16.9µM | ? | . | . | . | .
Cc1cc(C)n(-c2nc3ccccc3nc2N2CCN(c3cccc(C(F)(F)F)c3)CC2)n1 | . | / | . | / | / | /
CN1/C(=C\C=O)C(C)(C)c2ccccc21 | . | . | . | . | . | .
COc1ccccc1CNc1nc(-c2ccco2)nn1C(=O)c1ccccc1[N+](=O)[O-] | . | / | / | / | / | /
O=C(OCC(=O)N1CCN(C(=O)c2ccco2)CC1)c1cc(-c2ccco2)nc2ccccc12 | 15.1µM | ? | . | . | . | .
Cc1ccc(/C=C2\SC(=S)N(CCCC(=O)N3CCOCC3)C2=O)cc1 | 21.3µM | 13µM | / | . | . | .
O=C(Nc1ccc(Br)cc1)c1cccc(C(=O)Nc2ccc(Br)cc2)c1 | ? | / | . | / | / | /
Cc1cccc(Nc2nnc(SCC3CCCCO3)s2)c1C (centres undefined) | 9.5µM | ? | ? | . | . | ?
O=C(O)C[C@H](Cc1ccccc1)C(=O)O | / | / | .[9.22 µM] | / | / | /
COc1ccccc1N1CCN(C(=O)CCn2c(=O)[nH]c3ccccc3c2=O)CC1 | . | . | . | . | . | .
CSc1ccccc1OCc1cc(C(=O)N[C@H]2CCCCNC2=O)no1 | 10.7µM | ? | / | 3.55µM | ? | 2.82µM
COc1ccc(OCCSc2ncccn2)cc1 | 7.57µM | ? | 14.1µM | 1.58µM | 3.66µM | 2.24µM
Cc1ccc(NC(=S)N=Nc2c(O)n(C)c3ccc(S(=O)(=O)N4CCOCC4)cc23)cc1C | . | . | . | . | . | .
c1ccc(C(NCc2cccnc2)(c2ccccc2)c2ccccc2)cc1 | / | / | / | . | / | .
O=C(CON1C(=O)c2ccccc2C1=O)c1ccccc1 | / | / | .[9.22 µM] | / | / | /
CC(=O)Nc1nc(C)c(-c2csc(Nc3cccc(C(C)=O)c3)n2)s1 | ? | 5.8µM | / | 0.708µM | . | .
COc1ccc(CCNC(=S)Nc2ccccc2)cc1 | . | ? | / | . | . | .
COc1cc(/C=C2/C(=O)N(c3ccccc3)N=C2C)ccc1OS(=O)(=O)c1ccccc1 | . | . | . | . | . | .
COc1ccccc1COc1ccc2c(C)c(CCC(=O)O)c(=O)oc2c1C | 24µM | . | / | . | . | .
CCOc1cccc(NC(=O)/C(C#N)=C\c2cccnc2)c1 | ? | . | . | . | . | .
C=CCc1cccc2cc(C(=O)Nc3ccc(CC(=O)O)cc3)c(=O)oc12 | 8.5µM | ? | . | . | . | .
Cc1ccc(-c2nc3ccccc3s2)cc1NC(=S)NC(=O)c1cccc2ccccc12 | 10.7µM | ? | ? | . | ? | .
CCC1=[N+](CC(=O)c2ccc(Br)cc2)CCn2c(C)ccc21 | . | ? | / | ? | . | 1.4µM
Cc1c(C(=O)Nc2ccccc2)cn2c(nc3ccccc32)c1C#N | . | . | . | . | . | .
SMILES | FLuc modulator | ELG1 repair inh | SMN2 splice enh | Rab9 promoter act | ELG1 genotox | NPC1 prom act
CCOc1ccc(NC(=O)CN(C)C(=O)c2cc(-c3ccc(OC)cc3)nc3ccccc23)cc1OCC | 13.5µM | 9.2µM | / | . | . | .
Cc1ccc(NC(=O)NNC(=O)C2CCN(Cc3ccc(F)cc3Cl)CC2)cc1 | . | . | / | . | . | .
CCSc1ncc(Cl)c(C(=O)Nc2nc3ccc(OC)cc3s2)n1 | . | / | . | / | / | /
COc1ccc(Cn2cc(C(=O)c3ccc(C)c(C)c3)c(=O)c3ccccc32)cc1 | . | / | . | / | / | /
O=C(Nc1cccc(NC(=O)c2cccs2)c1)c1ccc2c(c1)OCCO2 | 7.57µM | . | / | . | . | .
O=C(CCCOC(=O)c1ccc(O)cc1O)c1ccc(Br)cc1 | . | . | / | . | . | .
COc1ccccc1-n1c(SCc2cc(=O)oc3cc(O)ccc23)nc2ccccc2c1=O | ? | ? | . | . | . | .
CS(=O)(=O)N(CCC#N)Cc1ccc(/C=C2\C(=O)Nc3ccccc32)o1 | . | 7.3µM | . | . | . | .
CCC(=O)Nc1ccc(C(=O)Nc2ccc(Br)cc2F)cc1 | . | . | / | . | . | .
Cc1ccc(C)c(N2CCN(C(=O)C3CCN(S(=O)(=O)c4cn(C)cn4)CC3)CC2)c1 | . | / | / | / | / | /
COc1ccc(C2=C/C(=C\c3cccc(OC(C)=O)c3)C(=O)O2)cc1 | 24µM | . | ? | . | . | .
O=S(=O)(N/N=C\c1ccc2c(c1)OCO2)c1ccc(F)cc1 | . | . | / | . | . | .
O=c1cc(-c2ccccc2Cl)oc2cc(O)cc(O)c12 | 27µM | . | . | . | . | .
O=[N+]([O-])c1ccccc1S(=O)(=O)Nc1ccc(-c2ccc(N3CCOCC3)nn2)cc1 | ? | ? | / | . | . | .
O=P(CCCO)(Cc1ccccc1)Cc1ccccc1 | . | . | / | . | . | .
CCN(CC)c1ccc(CNc2ccc(Br)cn2)cc1 | ? | ? | ? | . | 10µM | ?
COc1ccc2cc3cc(C(=O)N4CCCCCC4)oc3nc2c1 | 1.9µM | ? | / | 0.5µM | 2.6µM | 0.89µM
Cc1nn(C)c(C)c1CNC(=O)Nc1ccc(Cl)cc1 | ? | ? | . | 3.2µM | ? | ?
